# Screening data as filed in PubChem.
# An excerpt weighted towards active compounds, which were near 11% of everything screened.
# HEK cytotox: cytotoxic compounds in HEK 293 cells; 94,000 tested, 6.6% active; HEK 293 viability, ATP luminescence (CellTiter-Glo), 48-72 h; AID 1345083; Potency, µM (series often up to 115 µM), for inactives: at the top dose activity change, negative = cytotoxicity, usual class: inhibitors; also: nearly all actives have a fitted effect of over 60% in size
#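 CellTiter-Glo luminescence (cellular ATP) was read after 48 or 72 hr of compound exposure at 37 degree Celsius. Cells were HEK 293 plated at 250 cells/well.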
# 3T3 cytotox: kills NIH 3T3 cells | Potency, µM (top dose mostly 96.7 µM), for inactives: at the top dose activity change, negative = cytotoxicity, most hits filed as inhibitors | AID 1345082 | 94,000 tested, 4.3% active | NIH 3T3 viability, CellTiter-Glo ATP luminescence, 48-72 h; also: nearly all actives have a fitted effect of over 55% in size
#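 First NIH 3T3 cells are plated at 400 cells/well; next compound is pinned in; then plates incubate 48 or 72 hr at 37 °C; finally CellTiter-Glo is added and luminescence read after 10 min.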
# Luciferase inh: inhibitors of firefly (Photinus pyralis) luciferase | P08659 | purified P. pyralis luciferase, luminescence, biochemical | Potency, µM (highest dose often 115 µM), actives largely listed as inhibitors | 76,000 tested, 2.5% active | AID 1347043; also: nearly all actives have a fitted effect of over 65% in size
#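 Inhibitors were tested against purified firefly luciferase in a biochemical, low-substrate format (both substrates at 10uM) and luminescence measured with a CCD imager.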
# NPR1 antag: human Npr1 receptor antagonism; HEK293 hNpr1 GloSensor cGMP, ANP-stimulated luminescence; Potency, µM (highest dose often 46.3 µM), inactives show at the highest dose activity change, negative = inhibition, hits mostly inhibitors; 76,000 tested, 1.6% active; P16066; calls by dose curve; also: nearly all actives have a fitted effect of over 60% in size
#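 HEK293 cells stably expressing human Npr1 and cGMP GloSensor pGS-40F, loaded 2 h with 2% GloSensor reagent, given compound 30 min at room temperature. Luminescence read before and 20 min after 0.1 nM hNppA.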
# * marks the source's active call; other numbers are inactive results; i = inactive; ? = inconclusive; / = not tested or not shown; [ ] = another dose, or the depositor's remark. Unless noted, calls follow the shape of the dose curve; as a rule, active = well fitted curve in the direction sought with a large enough effect; inconclusive = small, poorly fitted or top-dose-only effect, or another doubt; inactive = no such curve, though single readings can be large; an effect the other way counts as inactive or inconclusive. % is scaled to controls: 0 for no effect and ±100 for the full control effect; potency is read from the fitted curve at half-maximal effect.
SMILES,HEK cytotox,3T3 cytotox,Luciferase inh,NPR1 antag
CC(C)(N)C(=O)N1CCN(c2nc(-c3ccccc3)nc3c2CCC3)CC1,50.1µM*,?,i,-0.6%
CCC(C)C1=NS(=O)(=O)c2cc(NC(=O)C3CC3)ccc2N1c1ccccc1 (stereo not drawn),?,?,i,-11.3%
O=C(NCCc1ccccc1)c1nc2sccn2c1-c1ccc(C(F)(F)F)cc1,?,14.1µM*,/,/
Cc1ccc(-c2noc([C@@H]3C[C@@H](O)CN3Cc3cccnc3)n2)cc1F,63.1µM*,?,?,?
O=C(O)C1(c2ccccc2)CCN(S(=O)(=O)c2cccs2)CC1,-4.3%,?,/,/
O[C@@H]1CC(CNCc2ccc(F)cc2)(COc2ccc(C(F)(F)F)cn2)C[C@@H]1O (stereo partly drawn),?,?,i,-8.0%
CSc1ccc(-c2ccc3c(c2)C(=O)N2CCN(C(=O)CCC(=O)O)C[C@H]2C(=O)N3)cc1,-1.6%,-3.7%,31.6µM*,3.7%
COc1cccc(C(=O)N2CCC(n3cc(-c4nc(-c5ccccc5)no4)nn3)C2)c1 (stereo not drawn),?,?,?,11.2µM*
COc1cccc(N2C(=O)NC(=NC3CCCC3)C23CCCN(Cc2cccnc2)C3)c1 (stereo not drawn),-15.6%,?,/,/
COc1ccc([C@H]2C[C@@H](O)[C@@H](O)[C@@H]2NC(=O)c2cc3ccccc3s2)cc1,79.4µM*,?,i,?
COc1cc(C)c2c(c1C)C[C@H]([C@H](C)C(=O)NC1CCCC1)CC2,39.8µM*,?,i,?
CCc1nccn1CCCNc1nc(CCN)nc2ccccc12,-7.7%,-23.8%,i,1.1%
COc1cc(C)ccc1OCC(=O)c1ccc2c(c1)N(CC(=O)N1CCCC1)C(=O)CO2,?,-24.2%,i,-8.8%
Clc1cccc(Nc2cnc3ccc(N4CCOCC4)nn23)c1,?,?,i,?
COc1ccc([C@H]2C[C@@H](O)[C@@H](O)[C@@H]2NS(=O)(=O)c2ccc(C(F)(F)F)cc2)cc1,100µM*,-27.5%[174 µM],i,1.6%[70.6 µM]
O=C(NCc1ccccc1Cl)C1CCN(C(=O)c2ncn3c2COC(c2ccc(F)cc2)C3)CC1 (stereo not drawn),-0.3%,i,?,5.4%
CN(Cc1ccc(F)cc1)c1ccc2ncc(Nc3ccc4c(c3)OCO4)n2n1,63.1µM*,28.2µM*,i,?
C#CCNC(=O)c1cc(-c2cccc(C(F)(F)F)c2)nc2c1cnn2C,?,10µM*,/,/
O=C(C1CCC1)N1CCCC(c2noc(COc3ccccc3F)n2)C1 (stereo not drawn),?,-37.4%,i,-13.1%
CC(C)(Oc1nn(CC2CCOCC2)c2ccccc12)C(=O)NCCc1ccccc1,100µM*,?,i,-9.9%[70.6 µM]
CC(=O)Nc1cccc(OCc2nnc(C(=O)N3CCC[C@@H]3c3ccc(Br)cc3)n2Cc2ccccc2)c1,31.6µM*,22.4µM*,i,-29.5%
CCOC(=O)C1CCN(C(=O)c2ccc3nnc(-c4cc[nH]c4)n3c2)CC1,2.3%,-22.0%,/,/
COCCOCC1(CNC(=O)c2ccc(OC)cc2)C[C@@H](O)[C@@H](O)C1 (stereo partly drawn),i,i,i,2.3%[70.6 µM]
Cc1cccc(C(=O)N2CC(N(CC3CC3)C3CCOCC3)C2)c1,-8.6%,i,i,0.2%
Cc1cccc(N2CCN(C(=O)C3CCCN(C(=O)c4cccnc4)CCC(=O)NCC3)CC2)c1 (stereo not drawn),i,3.1%,i,7.1%
SMILES,HEK cytotox,3T3 cytotox,Luciferase inh,NPR1 antag
Fc1ccccc1-c1cc2c(ccn2Cc2ccncc2)c(N2CCOCC2)n1,89.1µM*,35.5µM*,i,-0.8%[70.6 µM]
Cc1cccc2c1nc1n2[C@@H](CNCc2nc3ccccc3n2C)COC1,?,100µM*,i,?
O=C(N[C@@H]1CN(C(=O)Nc2ccccc2)CCC[C@H]1O)c1ccc(OCCN2CCOCC2)cc1,-3.1%,-18.6%,i,0.2%
CCN1c2cc(C(=O)NCCC3=CCCCC3)ccc2C(=O)N2CCCCC21 (stereo not drawn),44.7µM*,?,i,-10.5%
Cc1noc(-c2ccc(OC3CN(C(=O)CC4CCCC4)C3)cc2)n1,31.6µM*,?,i,?
COc1cccc(CN2C(=O)OC3(CCN(C(=O)Cc4ccccn4)CC3)C2(C)c2cccnc2)c1 (stereo not drawn),i,35.5µM*,i,8.7%
